Experimental data: ChEMBL document CHEMBL2218924, “A broad activity screen in support of a chemogenomic map for kinase signalling research and drug discovery” (Biochem J, 2013); call rule not given here

How the values were obtained:
[1] = target: Mast/stem cell growth factor receptor Kit (Homo sapiens) (UniProt P10721); conditions: at 1 µM
[2] = target: Mast/stem cell growth factor receptor Kit (Homo sapiens) (UniProt P10721); conditions: at 10 µM
[3] = target: Proto-oncogene tyrosine-protein kinase Src (Homo sapiens) (UniProt P12931); conditions: at 1 µM
Sequence of Proto-oncogene tyrosine-protein kinase Src (Homo sapiens) (P12931 2-536 limits assumed): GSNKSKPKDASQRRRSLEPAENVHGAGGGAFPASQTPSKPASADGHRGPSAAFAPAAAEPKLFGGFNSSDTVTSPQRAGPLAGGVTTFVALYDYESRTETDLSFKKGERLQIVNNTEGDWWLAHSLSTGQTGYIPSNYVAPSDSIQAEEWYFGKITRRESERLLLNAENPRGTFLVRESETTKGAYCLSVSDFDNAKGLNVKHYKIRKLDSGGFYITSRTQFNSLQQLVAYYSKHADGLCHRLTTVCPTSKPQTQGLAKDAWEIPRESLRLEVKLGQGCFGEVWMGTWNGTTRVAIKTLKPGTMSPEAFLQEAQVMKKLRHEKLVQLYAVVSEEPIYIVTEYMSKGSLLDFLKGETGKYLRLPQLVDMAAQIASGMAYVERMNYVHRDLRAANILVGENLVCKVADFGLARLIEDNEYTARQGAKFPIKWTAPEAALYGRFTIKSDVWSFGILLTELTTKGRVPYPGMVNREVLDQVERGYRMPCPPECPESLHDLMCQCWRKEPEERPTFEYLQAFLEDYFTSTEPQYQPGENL

[4] = target: Proto-oncogene tyrosine-protein kinase Src (Homo sapiens) (UniProt P12931); conditions: at 10 µM
[5] = target: Serine/threonine-protein kinase mTOR (Homo sapiens) (UniProt P42345); conditions: at 1 µM
[6] = target: Serine/threonine-protein kinase mTOR (Homo sapiens) (UniProt P42345); conditions: at 10 µM
[7] = target: Serine/threonine-protein kinase mTOR (Homo sapiens) (UniProt P42345); conditions: at 1 µM; remark: listed apart in the source
[8] = target: Serine/threonine-protein kinase mTOR (Homo sapiens) (UniProt P42345); conditions: at 10 µM; remark: listed apart in the source
[9] = target: T1, Eukaryotic elongation factor 2 kinase (Homo sapiens) (UniProt O00418); conditions: at 1 µM
T1 sequence (whole entry): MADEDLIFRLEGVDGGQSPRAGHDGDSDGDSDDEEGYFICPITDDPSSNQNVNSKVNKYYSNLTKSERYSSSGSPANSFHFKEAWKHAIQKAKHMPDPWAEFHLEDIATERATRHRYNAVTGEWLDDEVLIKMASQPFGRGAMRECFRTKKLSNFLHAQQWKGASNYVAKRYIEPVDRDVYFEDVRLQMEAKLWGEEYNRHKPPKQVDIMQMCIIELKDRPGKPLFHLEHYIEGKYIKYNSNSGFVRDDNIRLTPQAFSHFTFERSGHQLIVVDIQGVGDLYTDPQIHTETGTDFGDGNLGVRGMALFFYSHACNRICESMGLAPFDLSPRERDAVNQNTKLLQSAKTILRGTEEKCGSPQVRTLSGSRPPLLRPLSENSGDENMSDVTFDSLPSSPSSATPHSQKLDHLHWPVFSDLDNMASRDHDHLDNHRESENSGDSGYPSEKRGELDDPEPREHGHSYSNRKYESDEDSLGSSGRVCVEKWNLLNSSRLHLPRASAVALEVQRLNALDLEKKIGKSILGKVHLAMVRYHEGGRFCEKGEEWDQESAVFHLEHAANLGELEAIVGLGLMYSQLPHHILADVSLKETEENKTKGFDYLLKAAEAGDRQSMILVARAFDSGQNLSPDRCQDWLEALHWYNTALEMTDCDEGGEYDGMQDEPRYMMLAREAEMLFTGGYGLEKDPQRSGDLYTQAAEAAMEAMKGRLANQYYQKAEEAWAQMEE

[10] = target: T1, Eukaryotic elongation factor 2 kinase (Homo sapiens); conditions: at 10 µM

Sequence of Mast/stem cell growth factor receptor Kit (Homo sapiens) (P10721 whole entry): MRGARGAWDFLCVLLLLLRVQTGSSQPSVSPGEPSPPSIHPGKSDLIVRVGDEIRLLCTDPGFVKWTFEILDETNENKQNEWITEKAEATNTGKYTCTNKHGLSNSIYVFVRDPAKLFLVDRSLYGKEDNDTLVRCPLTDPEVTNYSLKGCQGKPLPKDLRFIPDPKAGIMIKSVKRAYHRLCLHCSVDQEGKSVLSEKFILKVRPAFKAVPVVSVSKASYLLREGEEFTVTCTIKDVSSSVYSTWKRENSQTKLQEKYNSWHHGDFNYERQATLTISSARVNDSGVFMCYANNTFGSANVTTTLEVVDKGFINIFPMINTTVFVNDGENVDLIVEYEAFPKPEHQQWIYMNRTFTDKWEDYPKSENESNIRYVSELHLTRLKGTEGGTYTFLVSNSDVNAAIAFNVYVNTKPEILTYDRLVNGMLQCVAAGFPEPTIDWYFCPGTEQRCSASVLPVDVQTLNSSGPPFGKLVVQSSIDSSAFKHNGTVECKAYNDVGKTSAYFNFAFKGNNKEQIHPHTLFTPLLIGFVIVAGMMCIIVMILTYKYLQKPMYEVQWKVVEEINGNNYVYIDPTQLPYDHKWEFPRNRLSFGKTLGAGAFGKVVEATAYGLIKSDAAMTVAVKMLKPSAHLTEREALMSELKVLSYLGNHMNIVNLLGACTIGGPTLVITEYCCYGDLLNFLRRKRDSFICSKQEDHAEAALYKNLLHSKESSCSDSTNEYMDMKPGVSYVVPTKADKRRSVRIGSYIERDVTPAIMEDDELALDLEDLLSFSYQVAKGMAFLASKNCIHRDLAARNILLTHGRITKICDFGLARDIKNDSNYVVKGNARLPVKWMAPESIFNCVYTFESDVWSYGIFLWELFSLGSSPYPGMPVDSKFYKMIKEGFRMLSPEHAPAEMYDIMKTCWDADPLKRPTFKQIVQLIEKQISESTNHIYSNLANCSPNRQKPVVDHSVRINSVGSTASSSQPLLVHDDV

| SMILES | residual activity [1] | residual activity [2] | residual activity [3] | residual activity [4] | residual activity [5] | residual activity [6] | residual activity [7] | residual activity [8] | residual activity [9] | residual activity [10] |
| --- | --- | --- | --- | --- | --- | --- | --- | --- | --- | --- |
| Nc1n[nH]c2nnc(-c3c(-c4ccccc4)nn4ccccc34)cc12 | 95% | 108% | 103% | 77% | 113% | 97% | 129% | 87% |  |  |
| CCC(=O)Nc1ccc2ncnc(Nc3cccc(Br)c3)c2c1 | 109% | 103% | 88% | 89% | 106% | 104% | 123% | 101% | 94% (inactive) | 107% |
| Cc1cc2ncc(-c3ccccc3)nc2cc1C | 86% | 70% | 83% | 99% | 93% | 100% | 70% | 83% |  |  |
| O=c1cc(-c2cccc3c2Sc2ccccc2S3)oc(N2CCOCC2)c1 | 99% | 102% | 89% | 92% | 98% | 74% | 89% | 60% |  |  |
| COc1cc2ncc(-c3ccccc3)nc2cc1OC | 84% | 24% | 88% | 95% |  |  |  |  |  |  |
| CCN(CC)C(=O)c1ccc(Nc2nc(OCC3CCCCC3)c3nc[nH]c3n2)cc1 | 33% | 5% | 62% | 12% |  |  |  | 55% |  |  |
| O=C1Nc2ccccc2/C1=C1/Nc2ccccc2/C1=N\OCCC(O)CO (stereo not given) | 10% | 1% | 20% | -2% | 113% | 96% | 112% | 110% |  |  |
| Cc1ccc(NC2=CC(=O)c3sc(C)nc3C2=O)cc1 | 101% | 107% |  | 87% | 96% | 99% | 100% | 86% |  |  |
| COc1ccc(S(=O)(=O)N(CCO)c2ccccc2CN(C)C/C=C/c2ccc(Cl)cc2)cc1 | 115% | 100% | 116% | 90% | 109% | 96% | 97% | 101% |  |  |
| CC(C)n1cnc2/c(=N/c3cccc(Cl)c3)nc(NCCO)[nH]c21 | 108% | 94% | 54% | 7% | 114% | 96% | 82% | 101% |  |  |
| Nc1ccc2ncnc(NCCc3ccc(Oc4ccccc4)cc3)c2c1 | 114% | 95% | 110% | 95% |  | 96% | 112% | 63% |  |  |
| COc1cc2ncnc(N3CCN(C(=O)Nc4ccc(Oc5ccccc5)cc4)CC3)c2cc1OC | 37% | 7% | 95% | 97% | 107% | 102% | 98% | 99% |  |  |
| O=C1NC(=O)c2c1c1c3ccccc3[nH]c1c1[nH]c3cc(Br)ccc3c21 | 107% | 94% | 117% | 93% | 117% | 106% | 76% | 113% |  |  |
| CO[C@@H]1[C@H](N(C)C(=O)c2ccccc2)C[C@H]2O[C@]1(C)n1c3ccccc3c3c4c(c5c6ccccc6n2c5c31)C(=O)NC4 | 65% | 39% | 40% | 24% | 95% | 103% | 107% | 83% |  |  |
| COc1cc2ncnc(Nc3ccc(O)c(Br)c3)c2cc1OC | 102% | 103% | 54% | 18% | 106% | 111% | 96% | 101% |  |  |
| Nc1cccc(-c2cc3c(Oc4cccc(O)c4)ncnc3[nH]2)c1 | 20% | 2% | 6% | -3% |  | 83% | 122% | 94% |  |  |
| Cc1nc(-c2ccccc2)c(-c2ccncc2)o1 | 124% | 98% | 113% | 81% | 109% | 103% | 116% | 94% |  |  |
| COc1cc2ncnc(Nc3ccc(NC(=O)c4ccccc4)cc3)c2cc1OC |  | 59% | 83% | 95% | 88% | 92% | 97% | 75% |  |  |
| Cc1ccc(S(=O)(=O)/C=C/C#N)cc1 | 100% | 114% | 114% | 76% | 95% | 101% | 86% | 82% |  |  |
| CN(C)CCCn1cc(C2=C(c3c[nH]c4ccccc34)C(=O)NC2=O)c2ccccc21 |  |  | 82% |  | 84% |  | 83% |  |  |  |

| SMILES | residual activity [1] | residual activity [2] | residual activity [3] | residual activity [4] | residual activity [5] | residual activity [6] | residual activity [7] | residual activity [8] | residual activity [9] | residual activity [10] |
| --- | --- | --- | --- | --- | --- | --- | --- | --- | --- | --- |
| Oc1ccc(-c2nc(-c3ccc(F)cc3)c(-c3ccncc3)[nH]2)cc1 | 122% | 107% | 108% | 45% | 98% | 90% | 123% | 90% |  |  |
| Cc1cncc2cccc(S(=O)(=O)N3CCCN(C(=O)CN)C[C@H]3C)c12 |  |  | 86% | 96% |  |  |  |  |  |  |
| Oc1ccc(Nc2nc(-c3ccc(Cl)cc3)cs2)cc1 | 110% | 76% | 116% | 93% | 102% | 83% | 103% | 106% |  |  |
| O=C1c2ccccc2-[n+]2ccc3c([nH]c4ccccc43)c21 | 106% | 97% | 111% | 91% | 103% | 103% | 116% | 101% |  |  |
| Cc1cc(Nc2nc(-c3ccccc3)nc3ccccc23)n[nH]1 | 23% | 2% | 14% | -2% | 109% |  | 128% |  |  |  |
| Cc1nc2cc3nc(-c4cccs4)cnc3cc2n1C | 80% | 13% | 78% | 86% | 105% | 107% | 80% | 84% |  |  |
| Ic1cccc(CSc2nnc(-c3ccncc3)o2)c1 | 97% | 102% | 113% | 83% | 108% | 102% | 108% | 109% |  |  |
| c1ccc(-c2n[nH]cc2-c2ccnc3ccccc23)nc1 | 101% | 107% | 86% | 90% |  |  | 85% | 102% |  |  |
| Cn1nc2c3c(cccc31)C(=O)c1ccccc1-2 | 104% | 95% |  | 93% | 82% | 84% |  | 66% |  |  |
| Nc1nc(Nc2ccc(S(N)(=O)=O)cc2)nn1C(=S)Nc1c(F)cccc1F | 100% | 66% | 23% | 1% | 108% | 89% | 128% | 94% |  |  |
| c1ccc(-c2n[nH]c3c2oc2ccccc23)cc1 | 16% | 1% | 86% | 90% | 88% | 85% |  | 72% |  |  |
| O=C1Nc2ccc(Br)cc2/C1=C\c1cc2c([nH]1)CCCC2 | 66% | 43% | 73% | 99% | 116% | 104% | 110% | 103% |  |  |
| N#CC(C#N)=C(N)/C(C#N)=C/c1ccc(O)cc1 |  |  | 83% |  |  |  |  | 61% |  |  |
| N#Cc1cnc2cnc(NCc3cccnc3)cc2c1Nc1ccc(F)c(Cl)c1 |  | 92% | 56% | 39% | 89% | 85% |  | 96% |  |  |
| CC(=O)c1ccc(N2CCOCC2)cc1O |  | 101% | 86% | 93% |  |  | 104% |  |  |  |
| O=c1c2ccccc2[nH]c(=S)n1CCN1CCC(=C(c2ccc(F)cc2)c2ccc(F)cc2)CC1 | 106% | 89% | 85% | 97% | 78% | 85% | 107% | 69% |  |  |
| N#CCCc1ccc2c(c1)-c1[nH]c3ccc([N+](=O)[O-])cc3c1CC(=O)N2 |  |  | 46% | 13% | 116% |  |  |  |  |  |
| Cc1cccc(-c2[nH]c(C(C)(C)C)nc2-c2ccc3c(c2)OCO3)n1 |  |  | 91% | 102% |  |  |  |  |  |  |
| O=C(O)c1ccc2c3c1cccc3c(=O)n1c3ccccc3nc21 | 122% | 119% | 120% | 95% | 105% | 59% | 98% | 39% |  |  |
| CC#CC(=O)Nc1cc2c(Nc3ccc(F)c(Cl)c3)ncnc2cn1 | 111% | 100% | 89% | 92% | 108% | 100% | 113% | 92% |  |  |
